# Data taken from PubChem BioAssay (Tox21).
# Values joined by “and” are separate entries in the source; they are usually repeats but may differ in a detail not shown here. Equal entries are not always repeated. Results filed as inconclusive are left out. Entries that show only a call come without a potency. Some structures have more than one record in an assay (separate samples or runs), and their calls can disagree. Active and inactive are the calls of the source. Unless noted, calls come from the whole dose curve.
# Tests used:
# [1] = Nuclear factor erythroid 2-related factor 2/antioxidant responsive element (Nrf2/ARE) small molecule agonists: qHTS cell viability counter screen in human keratinocytes (AID 1919968; active = well fitted curve in the direction sought with a large enough effect in the repeat runs; an effect the other way counts as inactive or inconclusive; note: nearly all actives have a fitted effect of over 55% in size; note: potency is the fitted concentration of half-maximal effect)
# Procedure, shortened: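 KeratinoSens HaCaT cells, 1,500/well, preincubated 5 h, then exposed to compounds in DMSO for 23 h at 37 C/5% CO2. Viability read as CellTiter-Fluor fluorescence after 1 h, in the same wells as the ARE-luciferase read.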
# [2] = Nuclear factor erythroid 2-related factor 2/antioxidant responsive element (Nrf2/ARE) small molecule agonists: luciferase reporter gene qHTS assay in human keratinocytes (AID 1919969); note: nearly all actives have a fitted effect of over 35% in size; note: potency is the fitted concentration of half-maximal effect
# [3] = molecular target: Gonadotropin-releasing hormone receptor (Homo sapiens) (UniProt P30968); test: Human gonadotropin-releasing hormone receptor (GnRHR) small molecule agonists, calcium flux assay in GnRHR-HEK293 cells (AID 1920063); note: nearly all actives have a fitted effect of over 35% in size
# Gonadotropin-releasing hormone receptor (Homo sapiens), sequence (P30968 whole entry, looked up): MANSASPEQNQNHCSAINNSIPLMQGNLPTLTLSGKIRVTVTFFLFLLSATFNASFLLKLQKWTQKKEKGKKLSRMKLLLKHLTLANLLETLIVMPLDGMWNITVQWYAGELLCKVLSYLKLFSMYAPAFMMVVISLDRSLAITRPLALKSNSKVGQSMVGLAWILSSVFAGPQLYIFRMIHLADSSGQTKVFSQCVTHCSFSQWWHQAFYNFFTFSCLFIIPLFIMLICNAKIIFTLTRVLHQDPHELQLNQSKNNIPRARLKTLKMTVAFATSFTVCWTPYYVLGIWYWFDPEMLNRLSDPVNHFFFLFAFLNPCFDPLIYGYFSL
# Procedure, shortened: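 HEK293 cells stably expressing human GnRHR were dye-loaded for 1 h at 37 C. Compound was added in agonist mode and fluorescence (Ex/Em 480/540) recorded kinetically for 3 min. Fifteen concentrations, triplicates.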
# [4] = molecular target: KiSS-1 receptor (Homo sapiens) (UniProt Q969F8); test: Human kisspeptin (KISS1R) small molecule agonists, calcium flux assay in KISS1R-HEK293 cells (AID 1920064; active = well fitted curve in the direction sought with a large enough effect in the repeat runs; an effect the other way counts as inactive or inconclusive)
# KiSS-1 receptor (Homo sapiens), sequence (Q969F8 whole entry, looked up): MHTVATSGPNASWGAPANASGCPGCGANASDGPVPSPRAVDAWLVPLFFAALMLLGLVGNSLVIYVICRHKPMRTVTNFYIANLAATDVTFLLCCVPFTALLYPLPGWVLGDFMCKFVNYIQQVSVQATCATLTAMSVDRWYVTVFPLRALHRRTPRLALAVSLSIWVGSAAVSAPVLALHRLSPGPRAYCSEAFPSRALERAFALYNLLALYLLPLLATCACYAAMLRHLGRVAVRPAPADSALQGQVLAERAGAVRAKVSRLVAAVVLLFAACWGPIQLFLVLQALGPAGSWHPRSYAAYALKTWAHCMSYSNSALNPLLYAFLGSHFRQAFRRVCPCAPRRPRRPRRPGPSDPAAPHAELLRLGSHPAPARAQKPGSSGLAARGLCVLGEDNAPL
# Procedure, shortened: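 HEK293 cells stably expressing human KISS1R were loaded with calcium dye for 1 h at 37 C, then given compound; fluorescence (Ex/Em 480/540) was read kinetically for 3 min. Fifteen concentrations, triplicate.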
# [5] = G protein-coupled receptor (GPCR) small molecule agonists, calcium flux assay: HEK293 wild type cell line counter screen (AID 1920065)
# Procedure, shortened: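 Wild-type HEK293 cells plated 18 h, loaded with calcium dye 1 h at 37 C, then compounds added in agonist mode (ATP as positive control). Kinetic fluorescence Ex/Em 480/540 recorded 3 min at 1 sec intervals; 15 concentrations, triplicate.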
# [6] = p53 small molecule agonists, cell-based qHTS assay with human liver microsomes (AID 1963577)
# Procedure, shortened: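 p53RE-bla reporter cells were pre-incubated 5 h at 37 C, then treated with compounds plus human liver microsomes (0.5 mg/mL final) and NADPH (0.5 mg/mL final) for 16 h at 37 C. Beta-lactamase activity was read by LiveBLAzer fluorescence after 2 h at room temperature.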
# [7] = p53 small molecule agonists, cell-based qHTS assay with rat liver microsomes (AID 1963578)
# Procedure, shortened: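 p53RE-bla cells were exposed to compounds together with rat liver microsomes (0.5 mg/mL final) and NADPH (0.5 mg/mL final) for 16 h at 37 C, then read by LiveBLAzer beta-lactamase fluorescence after 2 h at room temperature.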
# [8] = p53 small molecule agonists, cell-based qHTS assay with human liver microsomes: qHTS cell viability counter screen (AID 1963579); note: nearly all actives have a fitted effect of over 45% in size; note: potency is the fitted concentration of half-maximal effect
# Procedure, shortened: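 p53RE-bla cells (4,000/well) were pre-incubated 5 h at 37 C, then given compounds in DMSO plus human liver microsomes (0.5 mg/mL final) and NADPH (0.5 mg/mL final) for 16 h at 37 C. Viability was read by CellTiter-Glo luminescence.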
# [9] = p53 small molecule agonists, cell-based qHTS assay: qHTS cell viability counter screen (AID 1963581); note: nearly all actives have a fitted effect of over 45% in size; note: potency is the fitted concentration of half-maximal effect
# Procedure, shortened: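 p53RE-bla HCT-116 cells, compounds added 5 h after plating and incubated 16 h at 37 C. Cytotoxicity measured in the same wells as intracellular ATP by CellTiter-Glo luminescence after 30 min at room temperature.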
# [10] = molecular target: 5-hydroxytryptamine receptor 2A (Homo sapiens) (UniProt P28223); test: 5-hydroxytryptamine receptor 2A (HTR2A) small molecule antagonists, cell-based qHTS assay (AID 1963586); note: nearly all actives have a fitted effect of over 45% in size; note: potency is the fitted concentration of half-maximal effect
# 5-hydroxytryptamine receptor 2A (Homo sapiens), sequence (P28223 whole entry, looked up): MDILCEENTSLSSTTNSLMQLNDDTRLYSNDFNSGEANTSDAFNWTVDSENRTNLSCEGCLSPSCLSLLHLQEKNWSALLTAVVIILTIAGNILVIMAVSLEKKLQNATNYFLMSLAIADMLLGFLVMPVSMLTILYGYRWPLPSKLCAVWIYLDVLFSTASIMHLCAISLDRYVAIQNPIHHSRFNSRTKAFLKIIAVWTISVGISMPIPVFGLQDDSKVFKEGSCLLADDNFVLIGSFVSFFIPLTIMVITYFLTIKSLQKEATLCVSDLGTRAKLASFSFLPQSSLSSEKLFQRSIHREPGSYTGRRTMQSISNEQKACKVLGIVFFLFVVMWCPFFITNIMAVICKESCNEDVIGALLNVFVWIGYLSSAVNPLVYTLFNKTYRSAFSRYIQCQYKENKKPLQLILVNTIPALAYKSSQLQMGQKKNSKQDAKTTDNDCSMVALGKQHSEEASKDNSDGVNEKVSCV
# Procedure, shortened: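 Antagonist-mode intracellular calcium assay: DOI (4 nM) added after 5 min compound pre-incubation at room temperature to dye-loaded HTR2A-CHO cells. Fluorescence followed for 3 min, sampled every second.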
# [11] = molecular target: 5-hydroxytryptamine receptor 2A (Homo sapiens) (UniProt P28223); test: 5-hydroxytryptamine receptor 2A (HTR2A) small molecule agonists, cell-based qHTS assay (AID 1963587); note: nearly all actives have a fitted effect of over 30% in size
# Procedure, shortened: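 CHO cells stably expressing human HTR2A, plated 18 h, loaded with calcium dye 1 h at 37 C. Agonist mode: compounds added and intracellular calcium fluorescence recorded kinetically for 2 min at 1 sec intervals.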
# [12] = molecular target: Muscarinic acetylcholine receptor M1 (Homo sapiens) (UniProt P11229); test: Cholinergic receptor muscarinic 1 (CHRM1) small molecule antagonists, cell-based qHTS assay (AID 1963588); note: nearly all actives have a fitted effect of over 40% in size
# Muscarinic acetylcholine receptor M1 (Homo sapiens), sequence (P11229 whole entry, looked up): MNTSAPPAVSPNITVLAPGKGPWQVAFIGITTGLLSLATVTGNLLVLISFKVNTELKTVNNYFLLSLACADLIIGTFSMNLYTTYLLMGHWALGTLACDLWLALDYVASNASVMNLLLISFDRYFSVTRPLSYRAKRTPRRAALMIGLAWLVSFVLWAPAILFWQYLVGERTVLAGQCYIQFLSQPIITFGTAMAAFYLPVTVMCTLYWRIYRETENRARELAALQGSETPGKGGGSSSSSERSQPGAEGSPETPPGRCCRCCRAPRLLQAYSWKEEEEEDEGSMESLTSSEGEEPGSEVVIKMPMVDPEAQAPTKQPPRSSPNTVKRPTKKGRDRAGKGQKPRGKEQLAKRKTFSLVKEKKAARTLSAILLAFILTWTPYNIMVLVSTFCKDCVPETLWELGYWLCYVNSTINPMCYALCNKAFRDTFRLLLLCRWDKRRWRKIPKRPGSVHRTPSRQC
# Procedure, shortened: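 CHRM1-CHO calcium-flux assay, antagonist mode. Cells were seeded 18 h, dye-loaded 1 h at 37 C and given compound for 5 min at RT, then acetylcholine was added at 50nM. FDSS fluorescence was read 3 min; 15 concentrations, three runs.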
# [13] = molecular target: Muscarinic acetylcholine receptor M1 (Homo sapiens) (UniProt P11229); test: Cholinergic receptor muscarinic 1 (CHRM1) small molecule agonists, cell-based qHTS assay (AID 1963589); note: nearly all actives have a fitted effect of over 35% in size
# Procedure, shortened: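 CHO cells stably expressing human CHRM1 were loaded with calcium dye for 1 h at 37 C, then compound was added in agonist mode. Intracellular calcium fluorescence was followed kinetically at 1 s intervals. Fifteen concentrations were tested in three independent runs.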
# [14] = cAMP Responsive Elements (CRE) small molecule agonists, cell-based qHTS assay (AID 1963590)
# Procedure, shortened: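 CRE-bla HEK 293T cells, 2,000/well in DMEM with 10% dialyzed FBS and 25 mM HEPES, pre-incubated 18 h at 37 C, then exposed to compound 3 h at 37 C. Beta-lactamase reporter read with LiveBLAzer B/G FRET substrate after 2 h at room temperature.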
# [15] = cAMP Responsive Elements (CRE) small molecule antagonists, cell-based qHTS assay (AID 1963591; active = well fitted inhibition curve with a large enough effect in the signal ratio in the repeat runs, not every such curve was filed as active; the % refers to the signal ratio; note: potency is the fitted concentration of half-maximal effect)
# Procedure, shortened: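 CRE-bla HEK293T cells plated 18 h, then given compound plus NKH477 at 0.25 uM final for 3 h at 37C. Beta-lactamase reporter read with LiveBLAzer B/G FRET substrate after 2 h at room temperature.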
# [16] = molecular target: Beta-2 adrenergic receptor (Homo sapiens) (UniProt P07550); test: Adrenergic beta2 receptor (ADRB2) small molecule antagonists, cell-based qHTS assay (AID 1963592); note: nearly all actives have a fitted effect of over 50% in size; note: potency is the fitted concentration of half-maximal effect
# Beta-2 adrenergic receptor (Homo sapiens), sequence (P07550 whole entry, looked up): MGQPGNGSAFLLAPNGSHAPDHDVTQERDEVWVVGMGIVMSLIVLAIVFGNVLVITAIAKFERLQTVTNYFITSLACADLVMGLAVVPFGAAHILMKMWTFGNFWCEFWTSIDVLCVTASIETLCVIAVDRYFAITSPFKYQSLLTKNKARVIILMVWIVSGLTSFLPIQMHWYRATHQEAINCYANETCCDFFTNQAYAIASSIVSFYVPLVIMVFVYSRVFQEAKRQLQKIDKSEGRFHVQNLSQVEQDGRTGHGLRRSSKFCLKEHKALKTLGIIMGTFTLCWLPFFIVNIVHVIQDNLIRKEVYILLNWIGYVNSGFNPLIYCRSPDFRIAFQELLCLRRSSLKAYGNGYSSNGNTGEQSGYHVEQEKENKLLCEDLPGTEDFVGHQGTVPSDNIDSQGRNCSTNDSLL
# Procedure, shortened: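 Cells (CHO, stable ADRB2 overexpression) incubated 18-20hr at 37C; compounds added from DMSO; agonist mix (1nM isoproterenol, 100uM IBMX, 25uM Ro-20-1724) added; 0.5hr RT; d2-cAMP and anti-cAMP-cryptate added; 1hr RT; 665/615 nm read.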
# [17] = molecular target: D(2) dopamine receptor (Homo sapiens) (UniProt P14416); test: Dopamine D2 receptor (DRD2) small molecule agonists, cell-based qHTS assay (AID 1963594); note: nearly all actives have a fitted effect of over 35% in size
# D(2) dopamine receptor (Homo sapiens), sequence (P14416 whole entry, looked up): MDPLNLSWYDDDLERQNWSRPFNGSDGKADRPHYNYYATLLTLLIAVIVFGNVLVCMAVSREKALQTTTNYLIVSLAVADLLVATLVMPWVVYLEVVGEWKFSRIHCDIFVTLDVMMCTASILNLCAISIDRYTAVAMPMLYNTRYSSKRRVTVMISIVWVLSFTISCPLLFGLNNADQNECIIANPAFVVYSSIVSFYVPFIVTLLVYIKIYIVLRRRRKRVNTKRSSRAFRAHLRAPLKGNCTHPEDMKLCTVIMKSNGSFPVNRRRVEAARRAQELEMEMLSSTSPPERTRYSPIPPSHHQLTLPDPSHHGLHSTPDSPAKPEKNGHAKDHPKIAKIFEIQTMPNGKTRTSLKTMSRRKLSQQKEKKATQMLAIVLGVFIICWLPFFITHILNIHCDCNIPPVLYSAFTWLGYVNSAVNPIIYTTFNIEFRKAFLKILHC
# Procedure, shortened: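 HEK293 cells stably expressing human DRD2, pre-treated with PDE inhibitor Ro20-1724 (0.1 mM final) and compound 10 min at room temperature, then stimulated with NKH477 (200nM […]) for 30 min. cAMP read by HTRF (665/620 nm).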
# [18] = molecular target: D(2) dopamine receptor (Homo sapiens) (UniProt P14416); test: Dopamine D2 receptor (DRD2) small molecule antagonists, cell-based qHTS assay (AID 1963595; active = well fitted inhibition curve with a large enough effect in the signal ratio in the repeat runs, with a control signal flat; the % refers to the signal ratio)
# Procedure, shortened: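 Antagonist mode in DRD2-HEK293 cells: after compound addition with 0.1 mM Ro20-1724, cells received quinpirole (12 nM) and NKH477 (200 nM) for 30 min at room temperature; HTRF cAMP read after 1 h detection.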
# [19] = molecular target: Beta-2 adrenergic receptor (Homo sapiens) (UniProt P07550); test: Adrenergic beta2 receptor (ADRB2) small molecule agonists, cell-based qHTS assay (AID 1963593);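 note: CHO cells stably overexpressing human ADRB2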
# Procedure, shortened: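 CHO cells stably over-expressing ADRB2 were plated overnight at 37C, then dosed with compounds plus a stimulation mix containing 100uM IBMX and 25uM Ro-20-1724 for 0.5hr at room temperature. cAMP was measured by HTRF competition, 1hr.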
# [20] = p53 small molecule agonists, cell-based qHTS assay (AID 1963582; active = well fitted activation curve with a large enough effect in the signal ratio in the repeat runs, not every such curve was filed as active; the % refers to the signal ratio)
# Procedure, shortened: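 p53RE-bla reporter cells, compounds added in DMSO after 5 h plating, incubated 16 h at 37 C. Beta-lactamase read via 2 h room-temperature LiveBLAzer B/G FRET substrate, fluorescence intensity.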
SMILES,Potency [1],Potency [2],Potency [3],Potency [4],Potency [5],Potency [6],Potency [7],Potency [8],Potency [9],Potency [10],Potency [11],Potency [12],Potency [13],Potency [14],Potency [15],Potency [16],Potency [17],Potency [18],Potency [19],Potency [20]
COC(CC(C)CCCC(C)(C)O)OC (stereo not given),inactive,inactive,inactive,inactive,inactive,inactive,inactive,inactive,inactive,inactive,inactive,inactive,inactive,inactive,inactive,inactive,inactive,inactive,,
CC(C)C(=O)c1c(C(C)C)nn2ccccc12,inactive,inactive,inactive,inactive,inactive,inactive,inactive,inactive,inactive,inactive,inactive,inactive,inactive,inactive,inactive,inactive,inactive,inactive,inactive,
N#[N+]c1ccc2c(S(=O)(=O)[O-])cccc2c1O,inactive,inactive,inactive,inactive,inactive,inactive,inactive,inactive,inactive,inactive,inactive,,inactive,inactive,inactive,inactive,inactive,inactive,,
CCCN1CCCC[C@H]1C(=O)Nc1c(C)cccc1C,inactive,inactive,inactive,inactive,inactive,inactive,inactive,inactive,inactive,inactive,inactive,inactive,,inactive,inactive,,inactive,,,
COC(=O)c1ccc(C)cc1C1=NC(C)(C(C)C)C(=O)N1 (stereo not given),inactive,inactive,inactive,inactive,inactive,inactive,inactive,inactive,inactive,inactive,inactive,inactive,inactive,inactive,inactive,inactive,inactive,inactive,,
COC(=O)c1cc(Cl)c(NC(C)=O)cc1OC,inactive,inactive,inactive,inactive,inactive,inactive,inactive,inactive,inactive,inactive,inactive,inactive,inactive,inactive,inactive,inactive,inactive,inactive,inactive,
CC(O)C(CO)C(C)O (stereo not given),inactive,inactive,inactive,inactive,inactive,inactive,inactive,inactive,inactive,inactive,inactive,inactive,inactive,inactive,inactive,inactive,inactive,inactive,inactive,
Oc1ccc(Cl)cc1Sc1cc(Cl)ccc1O,38.5 µM (active),15.3 µM (active) and inactive,inactive,inactive,inactive,inactive,inactive,32.3 µM (active) and inactive,18.2 µM (active) and 17.8 µM (active),29.7 µM (active) and inactive,inactive,inactive,,,,68.5 µM (active) and inactive,inactive,inactive,inactive,
CC[C@H]1CN2CCc3cc(OC)c(OC)cc3[C@@H]2C[C@@H]1C[C@H]1NCCc2cc(OC)c(OC)cc21,0.274 µM (active),inactive,inactive,inactive,inactive,inactive,inactive,inactive,inactive,,,,,inactive,1.68 µM (active),,inactive,inactive,inactive,inactive
CC(=O)O[C@]1(C(C)=O)CC[C@H]2[C@@H]3C=C(C)C4=CC(=O)CC[C@]4(C)[C@H]3CC[C@@]21C,inactive,inactive,inactive,inactive,inactive,inactive,inactive,inactive,inactive,,,,,,,inactive,inactive,inactive,inactive,inactive
CC(C)N=C=NC(C)C,inactive,inactive,inactive,inactive,inactive,inactive,inactive,inactive,inactive,inactive,inactive,,inactive,inactive,inactive,inactive,inactive,inactive,,
Nc1cccc2c1CN(C1CCC(=O)NC1=O)C2=O (stereo not given),inactive,inactive,inactive,inactive,inactive,inactive,inactive,inactive,inactive,inactive,inactive,inactive,inactive,inactive,inactive,inactive,inactive,inactive,inactive,
Oc1ccc(OCc2ccccc2)cc1,inactive,8.45 µM (active),inactive,inactive,inactive,inactive,inactive,inactive,inactive,,,,,inactive,,inactive,inactive,inactive,inactive,inactive
O=C(O)c1cc(=O)[nH]c(=O)[nH]1,inactive,inactive,inactive,inactive,inactive,inactive,inactive,inactive,inactive,inactive,inactive,inactive,inactive,inactive,inactive,inactive,inactive,inactive,inactive,inactive
O=C(O)CCCCCCCCCCCC(=O)O,30.1 µM (active) and inactive,inactive,inactive,inactive,inactive,inactive,inactive,inactive,,inactive,inactive,inactive,inactive,,,inactive,inactive,inactive,inactive,
C=C(C)[C@H]1CC=C(C)CC1,inactive,inactive,inactive,inactive,inactive,inactive,inactive,inactive,inactive,inactive,inactive,inactive,inactive,inactive,inactive,inactive,,,inactive,inactive
